Experimental data from PubChem BioAssay (NCI).
This is part of a sample that, as a whole, favours compounds with a hit. Of some 83,000 tested, about 20% had one in any assay.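 Activity criterion: percent growth below 10, measured after cells in 96-well plates were exposed to a single compound concentration for 48 hours.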 Values without a mark were called inactive. Activity calls are given as the source filed them.

Assays:
Test in all cases: NCI-60 one-dose screen, 48 h (100 = growth as untreated, 0 = no growth, -100 = all killed)
Details in all cases: 10 µM
SK-MEL-2 melanoma = test system: SK-MEL-2 melanoma
SN12C renal = test system: SN12C renal
UO-31 renal = test system: UO-31 renal
TK-10 renal = test system: TK-10 renal
ACHN renal = test system: ACHN renal
CAKI-1 renal = test system: CAKI-1 renal
A498 renal = test system: A498 renal
CCRF-CEM leukemia = test system: CCRF-CEM leukemia
MOLT-4 leukemia = test system: MOLT-4 leukemia
SR leukemia = test system: SR leukemia
RPMI-8226 leukemia = test system: RPMI-8226 leukemia
OVCAR-8 ovarian = test system: OVCAR-8 ovarian
OVCAR-5 ovarian = test system: OVCAR-5 ovarian
OVCAR-4 ovarian = test system: OVCAR-4 ovarian
SK-OV-3 ovarian = test system: SK-OV-3 ovarian
IGROV1 ovarian = test system: IGROV1 ovarian
OVCAR-3 ovarian = test system: OVCAR-3 ovarian
HS 578T breast = test system: HS 578T breast
NCI/ADR-RES ovarian = test system: NCI/ADR-RES ovarian

| Structure (SMILES) | growth (SK-MEL-2 melanoma) | growth (SN12C renal) [%] | growth (UO-31 renal) | growth (TK-10 renal) | growth (ACHN renal) | growth (CAKI-1 renal) | growth (A498 renal) | growth (CCRF-CEM leukemia) | growth (MOLT-4 leukemia) | growth (SR leukemia) | growth (RPMI-8226 leukemia) | growth (OVCAR-8 ovarian) | growth (OVCAR-5 ovarian) [%] | growth (OVCAR-4 ovarian) | growth (SK-OV-3 ovarian) [%] | growth (IGROV1 ovarian) | growth (OVCAR-3 ovarian) | growth (HS 578T breast) | growth (NCI/ADR-RES ovarian) [%] |
| --- | --- | --- | --- | --- | --- | --- | --- | --- | --- | --- | --- | --- | --- | --- | --- | --- | --- | --- | --- |
| O=c1ccc2nc(-c3ccccc3)nn(-c3ccccc3)c-2c1 | 44.9% | 40.2 | -97.5% (active) | -95.9% (active) | -96% (active) | -90.9% (active) | 84.4% | -16.3% (active) | -37.9% (active) | -20.2% (active) | -8.63% (active) | -2.36% (active) | 102 | -40.7% (active) | 59.1 | 2.66% (active) | -98.1% (active) | 75.9% | 96.2 |
| CC(=O)c1c(O)cc2c3c1OC(C)(C)C1CCC(C)(CC31)O2 (stereo not given) | 99.2% | 99.6 | 77.8% | 110% | 95.1% | 89.5% | 76% | 106% | 78.9% | 86.7% | 54.4% | 86.3% | 97.7 | 89.6% | 97.6 | 96.2% | 93.8% | 115% | 89.6 |
| Nc1ccccc1NC(=O)CCCCCCC(=O)Nc1ccc2c(c1)/C(=C/c1ccc[nH]1)C(=O)N2 | -1.9% (active) | 17.4 | 29.1% | 48.1% | 77% | 49.8% | -0.734% (active) | 5.46% (active) | 9.11% (active) | 26.8% | -17.6% (active) | 26.2% | 67 | 35.1% | 38.4 | 49.7% | 29.3% | 27.5% | 93.1 |
| FC(F)(F)c1ccc(-c2nc(-c3nc4cc(Cl)c(Cl)cc4[nH]3)c3ccccn23)cc1 | 68.6% | 84.4 | 58.5% | 16.7% | 63.6% | 83.9% | 38.5% | 81.6% | 63.5% | 84.2% | 71.5% | 63.3% | 88.6 | 4.24% (active) | 38 | 66.3% | 52.7% | 3.78% (active) | 63.5 |
| CCOCC[P+](c1ccccc1)(c1ccccc1)c1ccccc1 | 51.2% | 59 | 75.9% | 57.3% | 94.2% | 85.5% | 72% | 34.7% | 47.6% | 21.4% | 1.2% (active) | 46.5% | 76.2 | 36.4% | 60.3 | 46.9% | 33.8% | 79.1% | 100 |
